We go through 40 sequences from the OligoGym collection.
Note: reference of the scale not given here.

The target of one test is FBXO43. Briefly: pooled miR-30 sensor sort-seq; sequence = guide strand. The note with it: shRNA.
TTCTTGAAAAGAACCCTCCTGG came in with a sensor-assay potency score (higher = more potent) of 0.0426. TTGCTTTTCATGAACAGCTCAT registered a sensor-assay potency score (higher = more potent) of -0.219. The same measure, in the same setting: as for TTTGACTGCATGAAGTCACTTC, the figure is 0.521; as for TTGAACAACAATTTCACGCCAA, 0.6.

For the sequence TAGGCTACAATCATCTTTGGAA, the sensor-assay potency score (higher = more potent) was 0.408. On the same count and under the same terms, the value for TAACAGAAGAGCTTGCTAGAGG was -0.36.

The target of the next test is FBXO8. The test is described as above. The note with it: shRNA.
TAGGACAAGATGGTAAAGCTTA: the sensor-assay potency score (higher = more potent) was -0.15. On the same count and under the same terms, the value for TTGCTCACTGTAGCCTTCTTGT was -1.19; that for TTTATCATTCGTTAACAGCTGT was 0.355. TCATCCAAGACATCTCTCCTTT gave a sensor-assay potency score (higher = more potent) of 0.239.

TAGCACAGTACATAGACAGCAT registered a sensor-assay potency score (higher = more potent) of 0.733. On the same count and under the same terms, the value for TTCATCATTCGCAAGGTCCTGC was 0.558; that for TTAGTCTGAAGTAAAAACTGAA was -0.599; that for TTGTACAGAAGATAAACTTTGC was -0.385.

As for TTGCTCGCAGCCATTCTCCTGC, the sensor-assay potency score (higher = more potent) is -0.359. On to TTCCTTTGGCGAATCATCCAGG, for which the sensor-assay potency score (higher = more potent) is -0.484. The sequence TTCATCAAGATAGATTCTCAGT registered a sensor-assay potency score (higher = more potent) of -0.522.

For a further test, the target named is FBXW9. Described as above. The note with it: shRNA.
TTGACGTTGCGATCTCGGGAGC had a sensor-assay potency score (higher = more potent) of -1.12.

TTCACTGTGCTGTCCCAGGAGC: the sensor-assay potency score (higher = more potent) was -1.05. Consider TCGTAGATGGTCACCTTCTTGT, for which the sensor-assay potency score (higher = more potent) was -0.618. In turn, TCGCTCTCAACTGAGAGCGGGG yielded a sensor-assay potency score (higher = more potent) of -1.29. Still for that read-out and setting: the value for TACTATTTCGCTTAGTGCCTAA was -0.65; that for TTCGCTCTCAACTGAGAGCGGG was -0.823.

For TAAGGTCTTGATCAGAACCTGG, the sensor-assay potency score (higher = more potent) was -0.161. For TAGATGGTCACCTTCTTGTCAT, the sensor-assay potency score (higher = more potent) was -0.453. The same measure, in the same setting: as for TTCTCTTCCACCACTGGGTAGG, the figure is -0.729; as for TATCTCGCCGAACTGCTGCCCA, -0.658; as for TCGCTTAGTGCCTAAGGTCTTG, -0.92. Still for that read-out and setting: the value for TTCTTCTCTTCCACCACTGGGT was -0.376.

A further test addresses FCF1. Described as above. The note with it: shRNA.
The sequence TTATGCTGAGTTACTCTCTGTA yielded a sensor-assay potency score (higher = more potent) of 0.221. The sequence TTTTAATCTATCCTTTTCTTTA had a sensor-assay potency score (higher = more potent) of -1.02. Sequence TTCCTTTGTGTGTACATGGTAA gave a sensor-assay potency score (higher = more potent) of -0.531. Regarding TTATATTGGAAAAATAAGCAGG, the sensor-assay potency score (higher = more potent) was -0.37.

TTTTAGGTTTTAATCTATCCTT yielded a sensor-assay potency score (higher = more potent) of -0.595. For the sequence TTAGGTTTTAATCTATCCTTTT, the sensor-assay potency score (higher = more potent) is -0.692.

As to TTTAGGTTTTAATCTATCCTTT, the sensor-assay potency score (higher = more potent) was -0.181. TGTGTGTACATGGTAATCGTTC had a sensor-assay potency score (higher = more potent) of -0.765. The same measure, in the same setting: as for TCTGAGACTAAGCATTCGCTTC, the figure is -1.06; as for TTCATGGTCGCATACTTCCTTG, -1.25. Still for that read-out and setting: as for TTGGGGAACTTCTCTTTCCTTT, the figure is -0.569.
